PubChem BioAssay (Tox21)
A number with no mark means an inactive call. Records with an inconclusive call do not appear. Entries that show only a call come without a potency. Activity calls are given as the source filed them. Unless noted, calls follow the shape of the dose curve; as a rule, active = well fitted curve in the direction sought with a large enough effect in the repeat runs; inconclusive = weak or mixed curves; inactive = no such curve, though single readings can be large; an effect the other way counts as inactive or inconclusive.

Assays:
[1] = qHTS assay to identify small molecule antagonists of the estrogen related receptor (ERR) signaling pathway from Tox21 library - cell viability counter screen (AID 1224834); also: nearly all actives have a fitted effect of over 30% in size; also: potency is read from the fitted curve at half-maximal effect
How it was run: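 Compounds in DMSO were pinned onto ERR cells that had been incubated for 6 h, and the plates were held at 37 C for 17.5 h. CellTiter-Fluor reagent was then added and fluorescence was measured after 30 min.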

[2] = biological target: Luciferin 4-monooxygenase (Photinus pyralis) (UniProt P08659); assay: qHTS assay to identify small molecule inhibitors of firefly luciferase (AID 1224835); also: nearly all actives have a fitted effect of over 25% in size; also: potency is read from the fitted curve at half-maximal effect
How it was run: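 Biochemical qHTS: compounds run as interplate titrations against purified firefly enzyme, with D-luciferin and ATP each at its KM concentration. Light output recorded by CCD imaging.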

[3] = qHTS assay to identify small molecule agonists of the constitutive androstane receptor (CAR) signaling pathway - cell viability counter screen (AID 1224836); also: nearly all actives have a fitted effect of over 45% in size; also: potency is read from the fitted curve at half-maximal effect
How it was run: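 Viability read-out: CellTiter-Fluor fluorescence after 23 h compound exposure at 37 C/5% CO2 in double-stable HepG2-CYP2B6-hCAR cells, with PK11195 present at 0.75 uM final; compounds tested in 15-point titration.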

[4] = biological target: Nuclear receptor subfamily 1 group I member 3 (Homo sapiens) (UniProt Q14994); assay: qHTS assay to identify small molecule antagonists of the constitutive androstane receptor (CAR) signaling pathway (AID 1224838);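 also: HepG2 cells stably expressing hCAR with CYP2B6 luciferase reporter stimulated by CITCO; nearly all actives have a fitted effect of over 40% in size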; also: potency is read from the fitted curve at half-maximal effect
How it was run: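 Luminescence from a CYP2B6-2.2kb promoter reporter in hCAR-expressing HepG2 cells reflects CAR signaling. Cells received compounds at 15 concentrations and 50 nM CITCO (final), then incubated 24 h at 37 C/5% CO2.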

[5] = biological target: Nuclear receptor subfamily 1 group I member 3 (Homo sapiens) (UniProt Q14994); assay: qHTS assay to identify small molecule agonists of the constitutive androstane receptor (CAR) signaling pathway (AID 1224839); also: nearly all actives have a fitted effect of over 15% in size; also: potency is read from the fitted curve at half-maximal effect;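 as to activation: HepG2 cells stably carrying human CAR and a CYP2B6 luciferase reporter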
How it was run: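 Luminescence read-out (ONE-Glo, 30 min, room temperature) from double-stable HepG2-CYP2B6-hCAR cells exposed 24 h to 15-point compound series in presence of 0.75 uM PK11195 final.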

[6] = qHTS assay to identify small molecule antagonists of the estrogen related receptor signaling pathway with the pleiotropic PPARgamma coactivator (PGC) from Tox21 10K library - cell viability counter screen (AID 1224840; active = well fitted cell-killing curve with a large enough effect in the repeat runs, not every such curve was filed as active; also: nearly all actives have a fitted effect of over 40% in size; also: potency is read from the fitted curve at half-maximal effect)
How it was run: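 Cell viability is measured by CellTiter-Fluor fluorescence in PGC/ERR cells that receive compounds after a 6-hour attachment period and are then incubated 17.5 hours at 37 C.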

[7] = biological target: Thyrotropin receptor (Homo sapiens) (UniProt P16473); assay: qHTS assay to identify small molecule agonists of the thyroid stimulating hormone receptor (TSHR) signaling pathway (AID 1224843; calls by dose curve; also: nearly all actives have a fitted effect of over 45% in size; also: potency is read from the fitted curve at half-maximal effect)
How it was run: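 Agonist-mode screen: TSHR HEK293 cells received test chemicals for half an hour at room temperature, then HTRF cAMP detection reagents for one hour prior to fluorescence measurement. Each chemical ran as a 15-concentration series, triplicated.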

[8] = qHTS assay to identify small molecule agonists of the hypoxia (HIF-1) signaling pathway - cell viability counter screen (AID 1224844; calls by dose curve; also: nearly all actives have a fitted effect of over 50% in size; also: potency is read from the fitted curve at half-maximal effect)
How it was run: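 Viability counter screen: HRE-bla ME-180 cells plated 5 hrs before compound addition, treated 17 hrs at 37C and 5% CO2, then CellTiter-Glo added after the FRET reporter read; luminescence after 30 min.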

[9] = qHTS assay to identify small molecule agonists of H2AX (AID 1224845; active = well fitted activation curve with a large enough effect in the signal ratio in the repeat runs, not every such curve was filed as active; the % refers to the signal ratio)
How it was run: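 Wild-type CHO-K1 cells, plated overnight, exposed 3hr at 37C to 15 concentrations (0.76% DMSO final). Lysed, then HTRF anti-pH2AX (S139) cryptate and anti-H2AX-d2 antibodies, 24 hr room temperature; 665/620 nm emission read.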

[10] = qHTS assay to identify small molecule agonists of the hypoxia (HIF-1) signaling pathway (AID 1224846; active = well fitted activation curve with a large enough effect in the signal ratio in the repeat runs, not every such curve was filed as active; the % refers to the signal ratio)
How it was run: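 Agonist mode reporter screen. ME-180 cells stably expressing bla under HRE control received test compounds in DMSO for 17 hrs (37C, 5% CO2), and beta-lactamase activity was then detected with the CCF4-AM FRET substrate.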

[11] = qHTS assay to identify small molecule agonists of H2AX - cell viability counter screen (AID 1224847; calls by dose curve; also: nearly all actives have a fitted effect of over 30% in size; also: potency is read from the fitted curve at half-maximal effect)
How it was run: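 CHO-K1 wt, 1000 cells/well, o/n 37C; cpds 15 conc, 3 h 37C, 0.76% DMSO; CellTiter-Glo, 30 min RT, luminescence.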

[12] = qHTS RealTime-Glo MT Cell Viability Assay in HepG2 cells - 24 hour (AID 1224867); also: nearly all actives have a fitted effect of over 50% in size; also: potency is read from the fitted curve at half-maximal effect
How it was run: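 qHTS, HepG2, 600 cells/well, RealTime-Glo (NanoLuc + prosubstrate) added with cells; 5 h preincubation; DMSO compound addition; 37 C; luminescence at 0/8/16/24/32/40 h.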

[13] = qHTS RealTime-Glo MT Cell Viability Assay in HEK293 cells - 32 hour (AID 1224868); also: nearly all actives have a fitted effect of over 50% in size; also: potency is read from the fitted curve at half-maximal effect
How it was run: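 Assay medium contained NanoLuc luciferase plus cell-permeant prosubstrate, added with HEK293 cells at 600 cells/well. After 5 h at 37 C/5% CO2 compounds were added; plates stayed at 37 C for 40 h with serial luminescence reads.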

[14] = A CellTox Green Cytotoxicity Assay to monitor cytotoxicity in HEK293 cells - 0 hour (AID 1224869); also: nearly all actives have a fitted effect of over 50% in size
How it was run: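 Dead-cell fluorescence measured kinetically: asymmetric cyanine dye, HEK293, 600 cells/well, 5 h settle, 23 nL cpd/DMSO, 37 C, reads 0–40 h every 8 h.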

[15] = qHTS RealTime-Glo MT Cell Viability Assay in HepG2 cells - 40 hour (AID 1224870); also: nearly all actives have a fitted effect of over 50% in size; also: potency is read from the fitted curve at half-maximal effect
How it was run: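 HepG2 cells (600/well) mixed with RealTime-Glo MT reagent, settled 5 h at 37 C/5% CO2 before compound addition. Nonlytic NanoLuc luminescence from viable-cell prosubstrate reduction read repeatedly during 40 h treatment at 37 C.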

[16] = qHTS assay to identify small molecule antagonists of the constitutive androstane receptor (CAR) signaling pathway - cell viability counter screen (AID 1224837); also: nearly all actives have a fitted effect of over 45% in size
How it was run: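 Cells are seeded, rested 4 hr at 37 C/5% CO2, dosed with compound (15-point series) and 50 nM CITCO, incubated a further 23 hr, and then CellTiter-Fluor reagent is added before fluorescence is read. The line is HepG2 with stable hCAR and CYP2B6-2.2kb.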

[17] = qHTS assay to identify small molecule agonists of the estrogen related receptor signaling pathway with the pleiotropic PPARgamma coactivator (PGC) from Tox21 10K library (AID 1224842); also: nearly all actives have a fitted effect of over 15% in size
How it was run: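 PGC/ERR reporter cell line, 2,000 cells per well, incubated 6 h at 37 C before 23 nL compound in DMSO was added. After 18 h at 37 C, One-Glo luminescence read following 30 min at room temperature.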

[18] = qHTS assay to identify small molecule agonists of the estrogen related receptor (ERR) signaling pathway from Tox21 library (AID 1224849; calls by dose curve; also: nearly all actives have a fitted effect of over 15% in size); conditions: ERR reporter cell line, ONE-Glo luciferase, 18 h; at 92.4 µM (top of the series) unless noted
How it was run: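 Quantitative HTS in agonist format: NTP ERR cell line, compounds transferred in DMSO after 6 h plating, 18 h incubation at 37 C, ONE-Glo luminescence endpoint.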

[19] = qHTS assay to identify small molecule antagonists of the estrogen related receptor signaling pathway with the pleiotropic PPARgamma coactivator (PGC) from Tox21 10K library (AID 1224841; call rule not given here; also: potency is read from the fitted curve at half-maximal effect)
How it was run: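 Cells stably carrying the PGC/ERR reporter, seeded at 2,000 per well, received pin-transferred compounds 6 h post-plating. Exposure lasted 18 h at 37 C. Signal: One-Glo luminescence.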

[20] = qHTS assay to identify small molecule antagonists of the estrogen related receptor (ERR) signaling pathway from Tox21 library (AID 1224848); also: nearly all actives have a fitted effect of over 50% in size; also: potency is read from the fitted curve at half-maximal effect
How it was run: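 Quantitative high-throughput format: ERR reporter cells (2,000/well) pre-incubated 6 h, treated 18 h at 37 C with compounds in DMSO alongside positive and negative controls, then read by ONE-Glo luminescence.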

Chain of Luciferin 4-monooxygenase (Photinus pyralis) (P08659 whole entry, looked up): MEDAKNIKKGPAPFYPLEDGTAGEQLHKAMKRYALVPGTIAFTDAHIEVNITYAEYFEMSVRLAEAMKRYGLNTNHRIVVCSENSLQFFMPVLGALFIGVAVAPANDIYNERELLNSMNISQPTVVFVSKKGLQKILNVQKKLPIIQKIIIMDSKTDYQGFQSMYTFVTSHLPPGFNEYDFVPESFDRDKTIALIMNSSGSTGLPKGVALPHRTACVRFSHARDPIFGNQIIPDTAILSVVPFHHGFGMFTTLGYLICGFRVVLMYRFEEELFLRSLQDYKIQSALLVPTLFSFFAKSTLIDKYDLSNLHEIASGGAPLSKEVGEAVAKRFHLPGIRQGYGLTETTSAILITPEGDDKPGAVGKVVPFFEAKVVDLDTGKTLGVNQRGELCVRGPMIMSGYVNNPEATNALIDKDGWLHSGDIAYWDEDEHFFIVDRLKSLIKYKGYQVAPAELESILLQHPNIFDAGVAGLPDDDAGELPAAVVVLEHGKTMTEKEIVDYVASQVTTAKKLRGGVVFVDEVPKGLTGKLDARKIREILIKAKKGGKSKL
Chain of Nuclear receptor subfamily 1 group I member 3 (Homo sapiens) (Q14994 whole entry, looked up): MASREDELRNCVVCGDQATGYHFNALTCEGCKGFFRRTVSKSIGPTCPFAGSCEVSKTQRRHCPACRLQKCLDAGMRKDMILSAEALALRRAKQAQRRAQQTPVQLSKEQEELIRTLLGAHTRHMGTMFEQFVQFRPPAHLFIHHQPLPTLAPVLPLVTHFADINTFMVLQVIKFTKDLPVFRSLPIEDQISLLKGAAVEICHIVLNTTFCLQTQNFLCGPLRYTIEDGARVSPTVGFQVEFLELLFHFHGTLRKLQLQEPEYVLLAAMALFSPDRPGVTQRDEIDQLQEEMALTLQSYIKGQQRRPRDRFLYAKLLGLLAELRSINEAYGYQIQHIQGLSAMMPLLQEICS
Chain of Thyrotropin receptor (Homo sapiens) (P16473 whole entry, looked up): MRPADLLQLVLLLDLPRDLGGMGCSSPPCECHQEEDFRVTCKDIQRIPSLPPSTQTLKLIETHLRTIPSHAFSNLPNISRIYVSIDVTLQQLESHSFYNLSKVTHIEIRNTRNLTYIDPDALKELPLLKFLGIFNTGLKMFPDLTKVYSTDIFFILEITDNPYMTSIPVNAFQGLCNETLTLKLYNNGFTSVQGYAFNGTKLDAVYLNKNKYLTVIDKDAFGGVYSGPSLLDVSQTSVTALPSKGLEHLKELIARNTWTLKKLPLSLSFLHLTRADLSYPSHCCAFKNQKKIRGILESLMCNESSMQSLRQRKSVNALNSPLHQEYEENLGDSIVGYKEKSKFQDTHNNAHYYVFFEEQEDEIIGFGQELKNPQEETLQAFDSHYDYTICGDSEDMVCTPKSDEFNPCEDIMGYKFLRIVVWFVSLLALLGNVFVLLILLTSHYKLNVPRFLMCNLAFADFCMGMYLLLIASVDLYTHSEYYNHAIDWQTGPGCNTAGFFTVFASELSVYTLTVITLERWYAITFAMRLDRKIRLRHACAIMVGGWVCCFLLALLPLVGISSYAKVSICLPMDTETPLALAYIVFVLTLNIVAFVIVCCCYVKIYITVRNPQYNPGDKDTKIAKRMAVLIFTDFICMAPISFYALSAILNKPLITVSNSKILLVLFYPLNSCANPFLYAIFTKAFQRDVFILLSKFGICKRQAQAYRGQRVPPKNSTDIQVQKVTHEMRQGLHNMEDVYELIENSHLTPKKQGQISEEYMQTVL

Row | Compound | Potency [1] | Potency [2] | Potency [3] | Potency [4] | Potency [5] | Potency [6] | Potency [7] | Potency [8] | Potency [9] | Potency [10] | Potency [11] | Potency [12] | Potency [13] | Potency [14] | Potency [15] | Potency [16] | Potency [17] | activity change, positive = activation [18] | Potency [19] | Potency [20]
1 | CSC(C)(C)/C=N/O | inactive | inactive | inactive | inactive | inactive | inactive | inactive | inactive | inactive | inactive | inactive | inactive | inactive | inactive | inactive | – | – | – | – | –
2 | O=c1[nH]c(Cl)c(Cl)cc1Cl | inactive | inactive | – | inactive | inactive | inactive | inactive | inactive | inactive | inactive | inactive | inactive | inactive | inactive | inactive | inactive | inactive | -28.7% | – | –
3 | CC(O)C(=O)[O][Hg][c]1ccccc1 (configuration not stated) | 4.33 µM (active) | 3.99 µM (active) | 4.86 µM (active) | 4.33 µM (active) | inactive | 3.06 µM (active) | 2.43 µM (active) | 1.38 µM (active) | – | – | 6.35 µM (active) | 2.45 µM (active) | 0.977 µM (active) | inactive | 2.75 µM (active) | – | inactive | -80.9% | 4.86 µM (active) | 3.86 µM (active)
4 | O=[N+]([O-])c1ccc(CCl)cc1 | inactive | inactive | inactive | inactive | inactive | inactive | inactive | – | inactive | inactive | inactive | – | – | inactive | inactive | – | inactive | – | – | inactive
5 | CCOP(=S)(OCC)SC(CCl)N1C(=O)c2ccccc2C1=O (configuration not stated) | inactive | inactive | – | inactive | – | inactive | – | inactive | – | inactive | inactive | inactive | inactive | inactive | inactive | inactive | inactive | -14.9% | inactive | –
6 | COC(=O)C(C)N(C(=O)c1ccco1)c1c(C)cccc1C (configuration not stated) | inactive | – | inactive | inactive | 15.3 µM (active) | inactive | inactive | inactive | inactive | inactive | inactive | inactive | inactive | inactive | inactive | inactive | inactive | -15.8% | inactive | inactive
7 | Clc1ccc(C(Cl)(Cl)Cl)cc1Cl | inactive | inactive | – | inactive | – | inactive | – | 24 µM (active) | – | – | inactive | – | 33.9 µM (active) | inactive | – | – | – | – | – | –
8 | S=C=Nc1ccccc1 | inactive | – | inactive | inactive | – | inactive | – | inactive | inactive | inactive | inactive | – | inactive | inactive | inactive | inactive | – | – | – | –
